The source of these data is PubChem BioAssay AID743287 (Broad Institute, 2014).

The whole screen tested about 370,000 compounds, of which about 2,300 (0.62%) were called active. The entries come from a sample that favours actives as a whole. Unmarked numbers belong to inactive results.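 How the source made its calls: active means lowest replicate activation of at least 40%, so every replicate reaches that level; inactive means the rest.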

A short description of this assay: primary screen for activators of insulin secretion dependent on glucose, INS-1E cells, GLuc reporter luminescence (AID 743287).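 Further: 0% = median of neutral control wells and 100% = median of IBMX positive control wells.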 As to conditions: INS-1E GLuc reporter insulin secretion, 2-3 h, at 16.6 µM, stronger effect = higher value.
For the molecule `O=C(CN(CC1CCCO1)C(=O)CNS(=O)(=O)c1ccccc1)NCc1ccccc1` (stereo not drawn), the activation is 1.79%.

`COc1ccc(/C=C2/C(=O)OCc3cc(OC)c(OC)cc32)c(OC)c1`: the activation was 90.1% (active).

With `COc1ccc(CN2CC[C@H]3C=CC[C@@H](C(=O)N4CCOCC4)[C@H]3C2=O)cc1OC`, the activation was 9.86%.

Turning to `C#CC(CCN1CCCCC1)(OC)c1ccccc1` (stereo not drawn), the activation was 17.7%.

Turning to `Cc1nc(-c2ccc([N+](=O)[O-])cc2)c(-c2ccccc2)o1`, the activation is 97.9% (active).

As for `COc1ccc2c3c(n(C)c2c1)[C@H](CO)N(Cc1ccccc1Cl)CC31CN(C(=O)CN(C)C)C1`, the activation is 11.4%.

As to `COc1ccc2c3c([nH]c2c1)[C@H](CO)N(S(=O)(=O)c1cn(C)cn1)CC31CCN(CC2CC2)CC1`, the activation is 15.9%.

Take `O=C(NNC(=O)c1cccc(S(=O)(=O)Nc2ccc(Cl)cc2)c1)c1ccc(=O)[nH]c1`: the activation is 0.241%.

On to `COC(=O)C1=C(C)N(Cc2ccccc2)C(=NCCCOC(C)C)N[C@H]1c1ccccc1`, for which the activation is -19.7%.

As to `C[C@@H]1CN([C@@H](C)CO)C(=O)c2cc(/C=C/c3ccccc3)cnc2O[C@H]1CN(C)C(=O)C1CCC1`, the activation was -16.6%.

On to `COc1ccccc1CCn1cnc(-c2ccccc2)c1C(C)C`, for which the activation is 40.3%.

For the molecule `O=C(Nc1ccc(S(=O)(=O)Nc2ncccn2)cc1)c1cncc(Br)c1`, the activation is 1.33%.

On to `NC(Cc1ccc(F)cc1)c1csc(Nc2nncc3ccccc23)n1` (stereo not drawn), for which the activation was -32.2%.

In the case of `O=C(NCCS(=O)(=O)NCc1ccc(Cl)cc1)c1ccccc1`, the activation is 18.7%.

`CCc1nc2c(OCc3ccc(F)c(F)c3)cccn2c1N(C)C(=O)c1ccco1`: the activation is -1.95%.

For the molecule `O=C(COC(=O)/C=C/c1ccc(Cl)cc1)NC1CCS(=O)(=O)C1` (stereo not drawn), the activation was 14.8%.

Turning to `C[C@H](CO)N1C[C@H](C)[C@@H](CN(C)Cc2ccccc2)Oc2c(NC(=O)CCCCCC(=O)Nc3ccccc3N)cccc2C1=O`, the activation is -7.28%.

For the molecule `CC1CCN(c2nc3c(c(=O)[nH]c(=O)n3C)n2CCCc2ccccc2)CC1`, the activation was 3.62%.

With `NC(Cc1ccccc1)c1csc(Nc2cc(Oc3ccccc3)ncn2)n1` (stereo not drawn), the activation is -24.7%.

In the case of `CCCN1Cc2cccc(C(=O)NCc3ccccc3)c2C1=O`, the activation was 72.4% (active).

As to `CCC(=O)Nc1ccc2c(c1)C(=O)N(C)C[C@H](OC)[C@@H](C)CN(Cc1nccs1)[C@H](C)CO2`, the activation was 5.56%.

Regarding `CC(C)C(C(=O)NCc1ccco1)N(CC1CCCO1)C(=O)CNS(=O)(=O)c1ccc(F)cc1` (stereo not drawn), the activation is 47.3% (active).

In the case of `O=C(CN1CCC(NC(=O)C2CC2)CC1)Nc1ccccc1[N+](=O)[O-]`, the activation is 96.7% (active).

For `COc1ccc(-c2ccccc2[C@H]2[C@@H](C#N)N(C(=O)C3CCC3)[C@@H]2CO)cc1`, the activation is -4.21%.

For `N#Cc1ccc(-c2ccc([C@@H]3[C@H]4CNC[C@@H]3N4Cc3ccc4c(c3)OCO4)cc2)cc1`, the activation is 3.4%.

With `CNc1nc(-c2ccccc2)cc(-c2ccccc2)n1`, the activation is 50.3% (active).

On to `Cc1ccc(-c2cc(=O)[nH]c(NCc3ccccc3)n2)cc1`, for which the activation was 0.61%.

As for `COc1ccc(CCNC(=O)CCC(=O)NC2CCCCC2)cc1OC`, the activation was -1.71%.

`CNC[C@H]1Oc2ccccc2CC(=O)N(C)C[C@H]1C`: the activation was 13.7%.

Regarding `N#Cc1cccc(-c2ccc([C@H]3[C@@H](CO)N[C@@H]3CNC(=O)C3CCC3)cc2)c1`, the activation is 7.07%.

On to `C=CCOc1ccc(/C=N/NC(=O)C(C)Sc2ccccn2)cc1OCC` (stereo not drawn), for which the activation is 26.6%.

For the molecule `Cc1cc(C(=O)Nc2cccc3c2O[C@H](CN(C)C(=O)Nc2ccccc2)[C@@H](C)CN([C@H](C)CO)C3=O)n(C)n1`, the activation is 26.8%.

As to `COc1ccc(/C=C/C2=CC(C)(C)NC(=S)N2)c(OC)c1`, the activation was -2.56%.

As to `NC(c1csc(NC(=O)Nc2cccc(C(F)(F)F)c2)n1)C1CCCCC1` (stereo not drawn), the activation is 48.3% (active).

As for `COc1cccc(NC(=O)CSc2nnc(Cc3ccc(OC)c(OC)c3)o2)c1`, the activation was 37.6%.

With `CO[C@H]1CN(C)C(=O)c2ccc(NC(=O)NC(C)C)cc2OC[C@H](C)N(Cc2cncnc2)C[C@@H]1C`, the activation was -3.42%.

As for `O=c1c2ccccc2c(-c2ccccc2)nn1-c1ccccn1`, the activation is 53.1% (active).

For `O=C(Cc1ccncc1)N1CC[C@@H]2[C@@H](CO)Nc3ccc(C4=CCCCC4)cc3[C@@H]21`, the activation is 8.52%.

As for `CCCCOC(=O)c1ccc(NC(c2ccc(C)cc2)P(=O)(OC)OC)cc1` (stereo not drawn), the activation is -63.4%.

In the case of `O=C(CNC(=O)c1cc(S(=O)(=O)N2CCOCC2)ccc1N1CCCC1)Nc1ccc(F)c(F)c1`, the activation is -28.2%.

`C[C@H]1CN([C@@H](C)CO)C(=O)c2cccc(NC(=O)Nc3ccc(F)cc3)c2O[C@H]1CN(C)S(=O)(=O)c1cn(C)cn1`: the activation was 6.95%.

In the case of `COCC(=O)N(C)C[C@H]1Oc2cc(Br)ccc2S(=O)(=O)N([C@H](C)CO)C[C@H]1C`, the activation was 46.1% (active).

Turning to `NCCCNC(=S)NCCCN(Cc1ccc(Cl)cc1)c1ccc(Br)cn1`, the activation was 57.1% (active).

Consider `O=C(CSc1nc(C2CC2)nc2ccccc12)Nc1ccc2c(c1)OCCO2`, for which the activation is 43.1% (active).

Consider `O=C(Nc1cc(F)ccc1F)N1CC(=O)N2[C@H](CO)[C@@H](c3ccc(-c4cccnc4)cc3)[C@@H]2C1`, for which the activation is 13.1%.

Turning to `Cc1ccccc1S(=O)(=O)N1CC(=O)N2[C@H](CO)[C@@H](c3ccc(C#Cc4ccccc4)cc3)[C@H]2C1`, the activation is -6.46%.

As for `O=C(C[C@H]1CC[C@H](NC(=O)c2ccncc2)[C@H](CO)O1)Nc1ccccc1`, the activation was 22%.

As to `O=C(CN1CCCCC1)Nc1ccccc1C(=O)NC1CC1`, the activation was 22.4%.
